# Bioassay records (PubChem BioAssay)
# POLI inh: qHTS for Inhibitors of Polymerase Iota. DNA polymerase iota (Homo sapiens), Q9UNA4. hit rate 1% among 390,000. AID 588590, 2011. Pol iota fluorescent replication assay, 10 min. Potency, µM (doses to about 115 µM), usual class: inhibitors
#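 Fluorescent replication assay read twice, at 0 min and 10 min after adding 50 nM (final) substrate. Enzyme (10 nM) and compounds were first incubated 15 min at room temperature; enzyme-free buffer wells were negative controls.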
# 12-LOX inh: Primary qHTS assay for inhibitors of human arachidonate 12S-lipoxygenase (ALOX12): Round 2. Polyunsaturated fatty acid lipoxygenase ALOX12 (Homo sapiens), P18054. Potency, µM (titrated, usually from 108 µM), actives largely listed as inhibitors. purified 12hLO, xylenol orange hydroperoxide absorbance. hit rate 1.1% among 580,000
#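 Purified human 12hLO at 150 nM in 25 mM Hepes, 0.01% Triton X-100, pH 7.0, preincubated 15 min at room temperature with compound. Reaction started with 40 uM arachidonic acid, 30 min at room temperature. Hydroperoxide measured by Fe-xylenol orange, 573/405 nm absorbance ratio.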
# PI5P4K alpha inh: qHTS for Inhibitors of phosphatidylinositol 5-phosphate 4-kinase (PI5P4K); Phosphatidylinositol 5-phosphate 4-kinase type-2 alpha (Homo sapiens), P48426; PI5P4Kalpha enzyme, ADP-Glo luminescence, 60 min; hits give low values; max response, %; hit rate 1.2% among 330,000; AID 652105, 2013; active = max response of -50% or lower; inconclusive = between -30% and -50%; inactive = -30% or higher; also: value at the top dose of about 77 µM
# Target sequence (P48426 whole entry, looked up): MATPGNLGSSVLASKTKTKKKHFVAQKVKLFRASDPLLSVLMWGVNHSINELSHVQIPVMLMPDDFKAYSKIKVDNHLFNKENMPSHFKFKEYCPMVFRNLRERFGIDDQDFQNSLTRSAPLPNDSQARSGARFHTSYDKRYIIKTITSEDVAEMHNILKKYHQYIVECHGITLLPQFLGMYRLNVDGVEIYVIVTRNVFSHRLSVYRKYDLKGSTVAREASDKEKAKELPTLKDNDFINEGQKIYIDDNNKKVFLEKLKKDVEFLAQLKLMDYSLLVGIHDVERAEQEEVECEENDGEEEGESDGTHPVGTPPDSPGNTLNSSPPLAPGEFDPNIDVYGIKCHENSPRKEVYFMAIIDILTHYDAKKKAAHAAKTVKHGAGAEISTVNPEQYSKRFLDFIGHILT
#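 Compounds were pin-transferred onto PI5P4Kalpha and substrate in HEPES pH 7.4 buffer with EGTA, CHAPS and 5% DMSO. ATP (5 microM final) started the reaction, which ran 60 minutes at room temperature before ADP-Glo detection.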
# Pol eta inh-1: qHTS for Inhibitors of Polymerase Eta; Potency, µM (doses to about 114 µM), hits mostly inhibitors; hit rate 1.2% among 390,000; recombinant Pol eta, fluorescent DNA replication assay
#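 Pol eta (10 nM) was preincubated with compounds for 15 min at room temperature, after which fluorescent replication substrate (50 nM final) was added to start the reaction. Fluorescence was read kinetically at 0 and 10 min.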
# Pol beta inh: qHTS Assay for Inhibitors of DNA Polymerase Beta; hit rate 1.3% among 340,000; P06746; Pol beta primer extension/strand displacement, fluorescence kinetic; Potency, µM (series often up to 114 µM), actives largely listed as inhibitors
#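 Values derive from four-parameter Hill fits of normalized kinetic data: reads at 0 and 10 min following addition of 50 nM substrate to 10 nM Pol beta preincubated 15 min with compound.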
# Pol kappa inh-1: qHTS for Inhibitors of Polymerase Kappa. DNA polymerase kappa (Homo sapiens), Q9UBT6. purified Pol kappa, fluorescent DNA synthesis assay, 10 min. Potency, µM (top dose mostly 107 µM), most hits filed as inhibitors. hit rate 0.53% among 400,000
#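 Fluorescent qHTS in 1536-well format: enzyme (10 nM) and compound sat 15 min at room temperature before 50 nM substrate (final) was added. Signal taken at 0 and 10 min; no-enzyme buffer wells were negative controls.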
# GALK inh confirm: Confirmation Assay for Inhibitors of Human Galactokinase (GALK); AID 2015, 2009; Potency, µM (highest dose often 115 µM), hits mostly inhibitors; shares compounds with Pol eta inh-1; hit rate 70% among 150; purified GALK, Kinase-Glo ATP depletion luminescence
# GALK redox cs: Confirmatory Assay for Inhibitors of Human Galactokinase (GALK): Phenol-HRP redox assay counterscreen; shares compounds with Pol eta inh-1; Phenol red-HRP H2O2 redox cycling, absorbance 600 nm; Potency, µM (highest dose often 115 µM), most hits filed as inhibitors; hit rate 40% among 150
# HEK293 viability: Secondary Assay for Inhibitors of Human Galactokinase (GALK): HEK-293 Cell Viability Assay; shares compounds with Pol eta inh-1; HEK-293 viability, ATP luminescence (CellTiter-Glo), 24/48 h; Potency, µM (titrated, usually from 46.1 µM), most hits filed as inhibitors; AID 2547, 2010; hit rate 10% among 170
# Pol kappa inh-2: qHTS for Inhibitors of Polymerase Kappa: Confirmatory Assay for Cherry-picked Compounds; shares compounds with Pol eta inh-1; purified Pol-kappa, fluorescent strand-displacement substrate; Potency, µM, hits mostly inhibitors; hit rate 76% among 920
# Pol eta inh-2: qHTS for Inhibitors of Polymerase Eta: Confirmatory Assay for Cherry-picked Compounds | shares compounds with Pol eta inh-1 | Pol eta primer extension, TAMRA/BHQ fluorescence, 10 min | Potency, µM, actives largely listed as inhibitors | hit rate 64% among 2,600 | AID 720502, 2013
# A number is an active result; - = inactive; ? = inconclusive; . = no result given. This is a sample that favours compounds with a hit; in the whole collection about 2.9% have one here. Unless noted, calls follow the shape of the dose curve; as a rule, active = well fitted curve in the direction sought with a large enough effect; inconclusive = small, poorly fitted or top-dose-only effect, or another doubt; inactive = no such curve, though single readings can be large; an effect the other way counts as inactive or inconclusive.
SMILES,POLI inh,12-LOX inh,PI5P4K alpha inh,Pol eta inh-1,Pol beta inh,Pol kappa inh-1,Pol eta inh-2,others
C#Cc1ccc([C@@H]2C=C(C(=O)NCc3ccccc3)O[C@H](OCc3ccc(CO)cc3)C2)cc1,-,-,-,-,-,-,.,
CCOC(=O)c1cc2c(=O)n3cccc(C)c3nc2n(Cc2ccco2)c1=NC(=O)c1cccnc1,?,-,-,20µM,35µM,?,?,
CCCNCc1ccccc1C(F)(F)F,.,-,.,.,.,.,.,
Cc1ccc(/C=N/Nc2ccc(C(=O)O)cc2)s1,?,?,-,40µM,?,-,48,Pol kappa inh-2=?
COc1ccc(OC)c(C2C(C#N)=C(N)N(N(C)C)C3=C2C(=O)CCC3)c1 (centres undefined),-,-,-,-,-,-,.,
CSCCC(NC(=O)c1ccccc1Br)C(=O)Nc1ccc(F)cc1F (centres undefined),.,-,.,.,.,.,.,
C/C(N)=C(/C#N)C(=O)CSc1nnnn1-c1ccccc1,?,-,?,16µM,35µM,-,27,
O=C1/C(=C\c2ccc(Br)cc2)SC(=S)N1NS(=O)(=O)c1ccccc1,-,-,-56,50µM,-,-,?,
CC(C)CSC1=NSC2=NC(=O)/C(=C\c3coc4ccccc4c3=O)C(=N)N12,?,28µM,?,18µM,45µM,-,76,
N#Cc1ccsc1NC(=O)COC(=O)C1=NNC(=O)CC1,14µM,-,-82,20µM,.,?,76,
O=C(O)CCc1nnc(SCC(=O)Nc2ccc(Cl)c(C(F)(F)F)c2)[nH]c1=O,-,-,-,-,-,-,.,GALK inh confirm=?;GALK redox cs=-;HEK293 viability=-
O=[N+]([O-])c1cc(-c2ccccc2)cc([N+](=O)[O-])c1O,-,?,?,-,.,-,.,
O=C(O)CCc1ccc(S(=O)(=O)Nc2cc(C(F)(F)F)ccc2N2CCCC2)cc1,25µM,-,?,22µM,.,?,60,Pol kappa inh-2=?
CCOCCCNc1nc(-c2ccc3[nH]c(=O)[nH]c3c2)cs1,.,-,.,.,.,.,.,
CCC(C)(C)C1CCc2c(sc(NC(=O)c3ccccc3C(=O)O)c2C#N)C1 (centres undefined),-,-,?,?,-,-,.,Pol kappa inh-2=?
O=c1c2ccccc2nc2ccc(NCc3ccco3)nn12,?,-,-,?,?,-,?,
CCOC(=O)/C(=C\c1ccc(N2CCC(c3ccccc3)=N2)cc1)C(C)=O,-,-,-,?,.,-,?,
O=C(Nc1ccccc1)N[C@H]1[C@H](O)[C@@H](N2CCOCC2)[C@@H]2OC[C@H]1O2,.,-,.,.,.,.,.,
O=C1C(C2=C(O)c3ccccc3C2=O)=Nc2ccccc21,-,?,.,32µM,-,-,.,GALK inh confirm=24µM;GALK redox cs=15µM;HEK293 viability=-
C/C(=N\Nc1ccc(C(=O)O)cc1)c1ccc(Br)cc1,40µM,?,-,13µM,20µM,?,27,
